PubChem BioAssay
Activity calls are given as the source filed them.

What was measured:
[1] = tested on: PRMT1 (protein arginine N-methyltransferase 1); experiment: PRMT1 binders on small-molecule microarrays, primary screen, biochemical, small-molecule microarray, 635 nm fluorescence (AID 1088); details: small-molecule microarray binding, higher = more signal;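 note: binding of Prmt1 protein to compounds spotted on small-molecule microarray slides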
[2] = yeast growth modulation, basal conditions, primary screen, YJM789 clinical isolate, OD600, 24 h (AID 1089);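 note: growth of clinical yeast isolate S. cerevisiae YJM 789 seeded 1000 cells per well; test concentration not given here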; details: S. cerevisiae YJM789 growth, higher = more signal, called active from +8 up or from −8 down
[3] = fission yeast growth modulation, primary screen, strain 972, OD600, 24 h, no modulator (AID 1090);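 note: basal condition with compound alone and no growth modifier present; test concentration not given here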; details: S. pombe 972 growth, higher = more signal, called active from +8 up or from −8 down
[4] = S. cerevisiae growth modulation with rapamycin, primary screen, strain BY4716, OD600, 96 h (AID 1091); details: higher = more signal, called active from +8 up or from −8 down; note: test concentration not given here
[5] = biological target: Torsin-1A-interacting protein 2 (Homo sapiens) (UniProt Q8NFQ8); experiment: LULL1 binders on small-molecule microarray, primary screen, cell lysate, human LULL1 lysate, 635/667 nm fluorescence (AID 1092); details: hLULL1 lysate binding, 635 nm fluorescence, higher = more signal;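 note: probe is lysate of COS7 cells overexpressing human LULL1; score merges per-feature 667 nm fluorescence with signal-to-noise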
[6] = E. coli growth modulation, two-sided OD650, primary screen, E. coli filamentation project, strain DRC41, 24 h (AID 1093); details: OD650, 24 h, higher = more signal, called active from +8 up or from −8 down;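 note: MC1000 strain lacking acrAB efflux and sulA so SOS filamentation is blocked; test concentration not given here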
[7] = small-molecule microarray binders of probe aLefty2, primary screen, biochemical, biotinylated probe, 635/667 nm fluorescence (AID 1094); details: higher = more signal;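 note: score merges spot fluorescence near 667 nm with spot signal-to-noise ratio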
[8] = tested on: Noggin (protein binding on small-molecule microarray); experiment: Noggin binders on small-molecule microarray, primary screen, biochemical, 635/667 nm fluorescence (AID 1095); details: 635 nm fluorescence, higher = more signal;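 note: score merges 667 nm feature fluorescence with signal to noise over triplicate slides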
[9] = biological target: Neurogenic locus notch homolog protein 3 (Homo sapiens) (UniProt Q9UM47); experiment: NOTCH3 binders on small-molecule microarray, primary screen, biochemical, 635/667 nm fluorescence (AID 1096); details: NOTCH3 binding, 635 nm fluorescence, higher = more signal
[10] = small-molecule microarray binders of probe aEGFR, primary screen, biochemical, biotinylated probe, 635/667 nm fluorescence (AID 1097); details: higher = more signal;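 note: probe is a biotinylated anti-EGFR antibody binding compounds printed on slides; score combines fluorescence near 667 nm and signal to noise of each spot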
[11] = tested on: Plasmodium falciparum Sir2 (PF13_0152, Sir2A); experiment: pfSir2 binders on small-molecule microarrays, primary screen, biochemical, small-molecule microarray, 635 nm fluorescence (AID 1098); details: small-molecule microarray binding, fluorescence 635 nm; higher = more signal;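 note: score merges spot fluorescence intensity with its signal-to-noise ratio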
[12] = small-molecule microarray binders of probe aDKK1, primary screen, biochemical, biotinylated probe, 635/667 nm fluorescence (AID 1099); details: higher = more signal;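 note: score merges 667nm spot fluorescence with signal to noise across triplicate slides; reference of the scale not given here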
[13] = small-molecule microarray binders of probe aCHRDL2, primary screen, biochemical, biotinylated probe, 635/667 nm fluorescence (AID 1100); details: higher = more signal
[14] = splicing luciferase reporter signal modulators, primary screen, spliceosome inhibition project, cell-based, HEK293, splice +/- reporter (AID 1101); details: luminescence, 24 h, higher = more signal, called active from +8 up or from −8 down;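 note: HEK293 cells carrying a splicing-competent luciferase reporter gene; test concentration not given here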
[15] = biological target: Fibroblast growth factor 10 (Homo sapiens) (UniProt O15520); experiment: FGF10 binders on small-molecule microarrays, primary screen, biochemical, small-molecule microarray, 635 nm fluorescence (AID 1102); details: FGF10 binding, fluorescence 635 nm, higher = more signal
[16] = tested on: glycogen synthase kinase-3 (GSK3A per assay name; protocol says GSK3B); experiment: GSK3 binders on small-molecule microarrays, primary screen, biochemical, small-molecule microarray, 635 nm fluorescence, GSK3A (AID 1103); details: small-molecule microarray binding, fluorescence 635 nm; higher = more signal; note: the record names both GSK3A and GSK3B
[17] = biological target: Epidermal growth factor receptor (Homo sapiens) (UniProt P00533); experiment: EGFR binders on small-molecule microarrays, primary screen, biochemical, small-molecule microarray, 635 nm fluorescence (AID 1104); details: EGFR binding, higher = more signal;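 note: score merges 667 nm emission intensity with spot signal to noise over triplicate slides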
[18] = biological target: Follistatin-related protein 3 (Homo sapiens) (UniProt O95633); experiment: FSTL3 binders on small-molecule microarrays, primary screen, biochemical, small-molecule microarray, 635 nm fluorescence (AID 1105); details: FSTL3 binding, higher = more signal;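 note: score merges emission near 667 nm and signal to noise per printed spot across three slides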
[19] = biological target: Dickkopf-related protein 1 (Homo sapiens) (UniProt O94907); experiment: DKK1 binders on small-molecule microarrays, primary screen, biochemical, small-molecule microarray, 635 nm fluorescence scan (AID 1106); details: DKK1 binding, higher = more signal;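 note: score merges emission near 667 nm with signal to noise over three replicate slides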
[20] = tested on: Inhibin beta A chain (activin A); experiment: INHBA (activin A) binders on microarrays, primary screen, biochemical, small-molecule microarray, 635 nm fluorescence scan (AID 1107); details: small-molecule microarray binding, higher = more signal;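 note: mouse activin A protein probed at 4.33 µg/mL on printed slides; score merges bound-protein fluorescence near 667 nm with spot signal-to-noise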

Torsin-1A-interacting protein 2 (Homo sapiens), sequence (Q8NFQ8 whole entry, looked up): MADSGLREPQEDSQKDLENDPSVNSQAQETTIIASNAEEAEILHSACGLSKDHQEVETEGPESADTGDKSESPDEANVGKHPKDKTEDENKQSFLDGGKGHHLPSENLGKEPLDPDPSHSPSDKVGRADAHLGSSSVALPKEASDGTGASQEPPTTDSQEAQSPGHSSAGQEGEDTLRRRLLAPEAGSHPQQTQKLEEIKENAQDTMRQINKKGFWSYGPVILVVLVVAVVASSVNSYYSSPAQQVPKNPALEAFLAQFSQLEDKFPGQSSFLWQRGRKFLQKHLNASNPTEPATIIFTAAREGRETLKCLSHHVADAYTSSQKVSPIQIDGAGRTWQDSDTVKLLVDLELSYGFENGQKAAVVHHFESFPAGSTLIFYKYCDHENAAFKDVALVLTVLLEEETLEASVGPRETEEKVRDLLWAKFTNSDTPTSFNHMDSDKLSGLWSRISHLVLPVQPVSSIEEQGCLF
Follistatin-related protein 3 (Homo sapiens), sequence (O95633 whole entry, looked up): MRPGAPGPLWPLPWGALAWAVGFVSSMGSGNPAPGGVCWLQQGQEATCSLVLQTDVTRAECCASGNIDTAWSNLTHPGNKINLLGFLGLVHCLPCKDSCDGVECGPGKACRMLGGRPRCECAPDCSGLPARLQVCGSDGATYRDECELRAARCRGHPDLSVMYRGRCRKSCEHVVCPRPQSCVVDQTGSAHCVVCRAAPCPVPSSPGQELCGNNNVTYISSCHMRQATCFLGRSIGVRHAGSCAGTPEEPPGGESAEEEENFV
Neurogenic locus notch homolog protein 3 (Homo sapiens), sequence (Q9UM47 whole entry, looked up): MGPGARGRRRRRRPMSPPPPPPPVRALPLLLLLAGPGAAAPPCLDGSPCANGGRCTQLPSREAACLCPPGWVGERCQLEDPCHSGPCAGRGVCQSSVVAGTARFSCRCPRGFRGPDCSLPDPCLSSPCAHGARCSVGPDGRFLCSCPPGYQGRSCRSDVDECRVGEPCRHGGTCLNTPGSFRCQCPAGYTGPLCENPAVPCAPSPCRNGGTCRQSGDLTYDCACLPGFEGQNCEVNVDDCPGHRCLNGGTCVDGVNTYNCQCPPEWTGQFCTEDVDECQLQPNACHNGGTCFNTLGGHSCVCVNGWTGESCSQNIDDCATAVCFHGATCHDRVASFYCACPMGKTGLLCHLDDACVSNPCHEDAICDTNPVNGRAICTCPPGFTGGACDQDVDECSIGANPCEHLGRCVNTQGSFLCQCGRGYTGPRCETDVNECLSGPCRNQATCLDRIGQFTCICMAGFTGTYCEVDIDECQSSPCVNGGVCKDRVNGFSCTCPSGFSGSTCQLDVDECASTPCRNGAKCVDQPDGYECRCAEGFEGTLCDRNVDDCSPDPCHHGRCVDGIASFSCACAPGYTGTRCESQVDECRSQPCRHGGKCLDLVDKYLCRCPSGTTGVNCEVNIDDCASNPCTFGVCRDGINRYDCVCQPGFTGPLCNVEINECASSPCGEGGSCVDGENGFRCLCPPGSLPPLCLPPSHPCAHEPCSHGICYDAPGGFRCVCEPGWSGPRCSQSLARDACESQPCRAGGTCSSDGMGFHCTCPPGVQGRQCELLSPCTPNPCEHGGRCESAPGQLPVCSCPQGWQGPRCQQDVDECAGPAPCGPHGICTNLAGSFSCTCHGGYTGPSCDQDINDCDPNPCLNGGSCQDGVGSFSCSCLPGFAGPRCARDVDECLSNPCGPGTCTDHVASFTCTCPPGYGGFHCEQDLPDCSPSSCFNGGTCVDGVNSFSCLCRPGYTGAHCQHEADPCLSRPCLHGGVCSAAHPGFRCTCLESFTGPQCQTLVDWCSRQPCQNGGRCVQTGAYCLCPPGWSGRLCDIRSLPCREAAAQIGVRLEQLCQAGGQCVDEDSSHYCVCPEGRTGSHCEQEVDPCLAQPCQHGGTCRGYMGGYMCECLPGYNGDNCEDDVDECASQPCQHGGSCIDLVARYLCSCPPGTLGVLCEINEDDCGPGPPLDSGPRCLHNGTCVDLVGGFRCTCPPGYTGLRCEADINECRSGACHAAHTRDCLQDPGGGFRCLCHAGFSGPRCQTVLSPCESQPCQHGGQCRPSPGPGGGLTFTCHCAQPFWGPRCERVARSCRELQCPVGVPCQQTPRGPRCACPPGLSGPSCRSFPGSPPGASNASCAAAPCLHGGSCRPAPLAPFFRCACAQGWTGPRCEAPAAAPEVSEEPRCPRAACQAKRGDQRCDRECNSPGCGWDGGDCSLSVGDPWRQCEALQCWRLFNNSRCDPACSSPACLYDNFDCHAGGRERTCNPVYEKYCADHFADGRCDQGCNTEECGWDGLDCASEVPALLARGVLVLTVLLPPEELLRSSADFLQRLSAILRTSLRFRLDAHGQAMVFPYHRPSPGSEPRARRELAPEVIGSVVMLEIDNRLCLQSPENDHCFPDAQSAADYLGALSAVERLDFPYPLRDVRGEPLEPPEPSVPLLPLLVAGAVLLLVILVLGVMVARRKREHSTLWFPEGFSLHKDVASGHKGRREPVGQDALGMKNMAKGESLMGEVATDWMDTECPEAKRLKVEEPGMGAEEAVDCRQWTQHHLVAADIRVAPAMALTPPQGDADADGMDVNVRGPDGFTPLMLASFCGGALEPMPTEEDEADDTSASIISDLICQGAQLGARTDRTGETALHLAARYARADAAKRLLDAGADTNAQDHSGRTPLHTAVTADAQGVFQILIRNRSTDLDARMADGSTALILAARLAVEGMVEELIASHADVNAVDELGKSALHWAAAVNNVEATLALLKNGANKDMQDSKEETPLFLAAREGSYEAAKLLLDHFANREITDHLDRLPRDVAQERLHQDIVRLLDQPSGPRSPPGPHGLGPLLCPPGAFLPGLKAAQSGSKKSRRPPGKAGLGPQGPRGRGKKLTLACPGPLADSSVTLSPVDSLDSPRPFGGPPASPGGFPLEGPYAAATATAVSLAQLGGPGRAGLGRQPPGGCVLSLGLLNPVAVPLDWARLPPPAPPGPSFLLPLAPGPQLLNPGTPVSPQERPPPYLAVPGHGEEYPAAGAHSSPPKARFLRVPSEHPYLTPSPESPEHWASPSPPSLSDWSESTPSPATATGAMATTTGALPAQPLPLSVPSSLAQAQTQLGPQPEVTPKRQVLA
Epidermal growth factor receptor (Homo sapiens), sequence (P00533 whole entry, looked up): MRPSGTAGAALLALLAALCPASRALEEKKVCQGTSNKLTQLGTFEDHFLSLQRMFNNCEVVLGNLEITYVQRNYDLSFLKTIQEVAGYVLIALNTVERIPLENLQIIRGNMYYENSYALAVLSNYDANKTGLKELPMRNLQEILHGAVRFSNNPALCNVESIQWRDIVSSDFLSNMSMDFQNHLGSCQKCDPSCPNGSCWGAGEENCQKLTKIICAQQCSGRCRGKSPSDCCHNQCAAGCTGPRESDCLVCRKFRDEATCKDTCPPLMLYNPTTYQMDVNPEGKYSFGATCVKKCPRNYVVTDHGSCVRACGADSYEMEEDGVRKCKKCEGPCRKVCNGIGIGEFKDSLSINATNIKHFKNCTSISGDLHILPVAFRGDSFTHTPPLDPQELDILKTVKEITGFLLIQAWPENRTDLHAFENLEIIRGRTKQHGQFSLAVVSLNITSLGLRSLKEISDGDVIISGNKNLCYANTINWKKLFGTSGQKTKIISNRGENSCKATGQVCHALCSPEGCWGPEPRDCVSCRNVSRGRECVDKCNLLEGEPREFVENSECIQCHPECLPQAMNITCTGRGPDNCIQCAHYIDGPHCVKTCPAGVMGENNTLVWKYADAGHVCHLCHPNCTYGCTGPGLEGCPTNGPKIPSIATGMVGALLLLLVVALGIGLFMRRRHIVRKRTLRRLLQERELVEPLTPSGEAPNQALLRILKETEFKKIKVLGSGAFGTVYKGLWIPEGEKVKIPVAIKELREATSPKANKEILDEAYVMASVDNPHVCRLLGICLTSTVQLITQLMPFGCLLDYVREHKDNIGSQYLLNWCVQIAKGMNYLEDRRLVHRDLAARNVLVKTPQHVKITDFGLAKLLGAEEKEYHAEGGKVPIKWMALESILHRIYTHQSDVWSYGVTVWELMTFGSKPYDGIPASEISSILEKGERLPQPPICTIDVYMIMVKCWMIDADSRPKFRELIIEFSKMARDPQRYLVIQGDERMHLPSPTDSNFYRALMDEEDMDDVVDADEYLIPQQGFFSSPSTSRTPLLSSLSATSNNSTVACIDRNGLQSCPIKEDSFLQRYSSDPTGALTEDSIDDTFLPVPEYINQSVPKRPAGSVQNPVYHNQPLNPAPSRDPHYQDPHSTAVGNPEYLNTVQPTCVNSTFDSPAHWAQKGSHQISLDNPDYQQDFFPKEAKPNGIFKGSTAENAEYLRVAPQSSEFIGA
Dickkopf-related protein 1 (Homo sapiens), sequence (O94907 whole entry, looked up): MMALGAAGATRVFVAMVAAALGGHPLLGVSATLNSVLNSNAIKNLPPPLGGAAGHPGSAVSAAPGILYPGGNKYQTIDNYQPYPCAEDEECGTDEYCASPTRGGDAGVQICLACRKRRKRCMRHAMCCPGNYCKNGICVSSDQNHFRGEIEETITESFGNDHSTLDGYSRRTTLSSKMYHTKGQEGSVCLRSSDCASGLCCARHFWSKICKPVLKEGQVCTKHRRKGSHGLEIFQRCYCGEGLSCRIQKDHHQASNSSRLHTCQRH
Fibroblast growth factor 10 (Homo sapiens), sequence (O15520 whole entry, looked up): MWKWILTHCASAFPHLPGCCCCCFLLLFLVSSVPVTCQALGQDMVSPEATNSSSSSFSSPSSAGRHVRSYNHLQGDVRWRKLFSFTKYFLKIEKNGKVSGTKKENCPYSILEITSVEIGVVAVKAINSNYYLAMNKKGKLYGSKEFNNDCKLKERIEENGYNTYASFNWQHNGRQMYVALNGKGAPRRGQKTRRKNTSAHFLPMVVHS

Compound	composite z-score [1]	z-score [2]	z-score [3]	z-score [4]	composite z-score [5]	z-score [6]	composite z-score [7]	composite z-score [8]	composite z-score [9]	composite z-score [10]	composite z-score [11]	composite z-score [12]	composite z-score [13]	z-score [14]	composite z-score [15]	composite z-score [16]	composite z-score [17]	composite z-score [18]	composite z-score [19]	composite z-score [20]
C=CCNC(=O)[C@H]1[C@@H]2C(=O)O[C@@H](c3ccccc3)[C@@H](c3ccccc3)N2[C@@H](c2ccc(O)cc2)[C@]12C(=O)Nc1ccc(C#CC3(O)CCCCCC3)cc12	1.55	-0.494 (inactive)	0.369 (inactive)	0.335 (inactive)	3.03	-1.08 (inactive)	-0.0953	1.09	0.354	-0.0896	1.38	0.0898	0.105	0.558 (inactive)	0.155	0.373	-0.612	-0.0182	0.0926	0.697
C=CCN1C(=O)[C@@]2(CCS(=O)(=O)c3ccccc3)N=C(c3ccc(OCCCO)cc3)O[C@H]2c2ccccc21	1.54	0.15 (inactive)	-0.0698 (inactive)	3.13 (inactive)	2.88	0.192 (inactive)	-0.0177	1.43	1.12	0.154	1.32	0.331	0.482	0.095 (inactive)	0.69	1.33	0.958	1.14	0.822	1.18
COc1ccc([Si](C)(C)[C@@H]2[C@@H](CCO)O[C@]3(C(=O)N(Cc4ccc(N5CCCCC5=O)cc4)c4ccccc43)[C@H]2C)cc1	1.53	-0.102 (inactive)	0.0767 (inactive)	3.05 (inactive)	2.09	1.2 (inactive)	-0.181	0.731	1.11	-0.0828	1.15	-0.128	-0.756	-1.73 (inactive)	1.21	0.83	0.336	0.87	0.562	0.669
O=C1O[C@H](c2ccccc2)[C@H](c2ccccc2)N2[C@H]1[C@@H](C(=O)NC[C@H](O)c1ccccc1)[C@]1(C(=O)Nc3ccc(C#CCCO)cc31)[C@H]2c1ccc(OCCO)cc1	1.55	2.73 (inactive)	1.62 (inactive)	4.7 (inactive)	2.08	0.301 (inactive)	-0.122	0.558	0.818	-0.133	1.58	0.222	0.0751	0.613 (inactive)	0.575	0.739	0.037	0.701	0.264	0.503
CC(C)(C)OC(=O)CC[C@]1(C(=O)NCC(O)CO)N=C(c2ccc(OCCCO)cc2)O[C@H]1c1ccccc1 (stereo not given in full)	-0.362	-0.866 (inactive)	-0.956 (inactive)	-0.744 (inactive)	3.45	1.91 (inactive)	0.0424	-0.837	-0.89	0.109	0.835	1.1	0.897	-0.495 (inactive)	0.57	0.206	-0.516	-0.715	-1.09	-0.0014
CCOC(=O)C1=C[C@@H](c2ccccc2)N(S(=O)(=O)c2ccc(C)cc2)[C@H]1c1ccccc1Cl	1.5	0.849 (inactive)	2.19 (inactive)	2.48 (inactive)	2.8	-0.518 (inactive)	0.0935	0.985	1.06	0.153	1.9	0.379	-0.229	0.328 (inactive)	1.29	1.29	0.683	1.05	0.508	0.556
COCCOC(=O)N1C(=O)[C@@]2(c3cc(C#CC4=CCCCC4)ccc31)[C@H](c1ccc(OCCO)cc1)N1[C@H](c3ccccc3)[C@H](c3ccccc3)OC(=O)[C@H]1[C@@H]2C(=O)NC[C@H](O)c1ccccc1	1.54	2.04 (inactive)	0.798 (inactive)	5.7 (inactive)	2.6	0.546 (inactive)	0.789	1.11	1.07	0.108	1.44	0.677	0.696	-0.228 (inactive)	1.35	1.31	0.933	1.49	1.32	1.29
COCCCNC(=O)[C@@]1(Cc2ccccc2N=[N+]=[N-])COC(c2ccc(OCCCO)cc2)=N1	1.43	-0.0885 (inactive)	-1.52 (inactive)	0.0734 (inactive)	3.13	1.39 (inactive)	0.219	0.0137	0.0417	0.507	0.955	0.516	1.17	0.989 (inactive)	0.475	-0.331	-0.027	-0.121	-0.599	1.61
[N-]=[N+]=NCc1ccccc1C[C@@]1(C(=O)N2CCCCC2)N=C(c2ccc(OCCCO)cc2)O[C@@H]1c1ccccc1	0.424	0.591 (inactive)	1.08 (inactive)	32.6 (active)	2.2	0.685 (inactive)	-0.0261	-0.578	-0.426	0.159	0.884	0.542	0.751	-0.422 (inactive)	0.384	0.0635	-0.451	-0.281	-0.849	1.05
COc1ccc(NC(=O)O[C@H]2[C@H](OC(=O)Nc3ccccc3)[C@@H](OC(=O)Nc3ccccc3)[C@@H](OC)O[C@@H]2CO)cc1	1.55	2.09 (inactive)	-0.0554 (inactive)	-0.758 (inactive)	3.27	-0.633 (inactive)	-0.0666	1.62	0.822	-0.0054	1.55	0.25	0.39	-1.67 (inactive)	1.5	1.31	0.0729	0.83	0.396	0.385
COCCOC(=O)N1C(=O)[C@@]2(c3cc(C#CCNC(N)=O)ccc31)[C@H](C(=O)N1CCc3cc(OC)c(OC)cc3C1)[C@H]1C(=O)O[C@H](c3ccccc3)[C@H](c3ccccc3)N1[C@@H]2c1ccccc1OCCO	1.37	-0.959 (inactive)	0.319 (inactive)	3.2 (inactive)	2.14	1.16 (inactive)	0.0253	1.36	1.11	-0.0734	1.26	0.073	0.315	0.0466 (inactive)	1.41	1.14	0.873	1.14	0.246	0.586
CCOC(=O)C[C@H]1[C@H](OC(=O)c2cc3ccccc3oc2=O)[C@@H](NC(=O)c2ccc(-c3ccccc3)cc2)c2cc(OCCCO)ccc2N1C(=O)c1ccc2ccccc2n1	1.25	0.443 (inactive)	0.394 (inactive)	1.14 (inactive)	1.92	-0.0642 (inactive)	-0.084	0.873	1.05	-0.0531	0.853	-0.183	-0.386	-0.338 (inactive)	0.93	1.01	0.622	1.06	0.45	0.379
C[C@H]1NC(=O)[C@@]23C(=O)N[C@@H](Cc4ccccc4)C2[C@H](C)[C@@]2(C)O[C@H]2C3/C=C/C/C=C\CNC(=O)[C@H](Cc2ccccc2)NC1=O (stereo not given in full)	0.44	0.907 (inactive)	-0.236 (inactive)	0.952 (inactive)	0.834	-0.225 (inactive)	-0.213	1.22	0.967	-0.096	1.29	-0.354	-0.427	0.106 (inactive)	0.932	0.138	0.199	1.01	0.689	1.34
COCCOC(=O)N1C(=O)[C@@]2(c3cc(C#CCCO)ccc31)[C@H](c1ccccc1OCCO)N1[C@H](c3ccccc3)[C@H](c3ccccc3)OC(=O)[C@H]1[C@@H]2C(=O)Nc1nc2ccccc2s1	1.55	0.97 (inactive)	1.42 (inactive)	2.76 (inactive)	2.45	0.0879 (inactive)	-0.0063	1.1	1.06	0.113	1.5	0.95	0.856	-0.713 (inactive)	0.689	1.2	0.397	0.966	0.635	0.46
C=CCN1C(=O)[C@@]2(O[C@@H](CCn3cc([C@H](O)c4ccccc4)nn3)[C@H]([Si](C)(C)c3ccc(OC)cc3)[C@H]2C)c2cc(N3CCC3=O)ccc21	0.467	1.38 (inactive)	0.95 (inactive)	2.37 (inactive)	1.03	0.456 (inactive)	-0.11	0.711	-0.681	-0.183	1.43	0.0289	0.257	-0.429 (inactive)	0.216	-0.0371	-0.0844	-0.296	-0.0607	0.289
O=C1O[C@@H](c2ccccc2)[C@@H](c2ccccc2)N2[C@@H](c3ccc(OCCO)cc3)[C@]3(C(=O)Nc4ccccc43)[C@@H](C(=O)O)[C@H]12	0.194	0.264 (inactive)	-0.272 (inactive)	-0.219 (inactive)	3.09	0.852 (inactive)	0.176	-0.179	-0.239	0.247	0.327	-0.483	0.273	-0.715 (inactive)	0.119	-0.739	-0.38	-0.415	-0.32	0.758
CN1C(=O)C2C=CC(C(O)c3ccc(F)cc3)N(Nc3ccccc3)C2C1=O (stereo not given)	0.225	0.397 (inactive)	1.08 (inactive)	1.97 (inactive)	3.69	-1.2 (inactive)	0.085	0.447	1.02	0.0034	1.4	0.4	0.902	0.909 (inactive)	0.0186	-0.433	-0.165	0.578	-0.463	0.623
Cc1ccccc1C(O)C1C=CC2C(=O)N(C)C(=O)C2N1N(c1ccccc1)c1ccccc1 (stereo not given)	-0.437	0.787 (inactive)	0.503 (inactive)	0.753 (inactive)	-0.604	-0.717 (inactive)	0.756	-0.177	-0.899	0.409	-0.167	0.858	0.11	0.595 (inactive)	0.362	-0.401	0.304	0.0459	0.119	1.33
CC(C)Cc1ccc(CN2CC[C@@H](NC(=O)Nc3ccccc3)C2)cc1	-0.785	-21.2 (active)	-21.2 (active)	-4.26 (inactive)	-0.389	-0.817 (inactive)	-0.138	-0.0751	-0.963	-0.0214	1.06	-0.342	-0.358	2.68 (inactive)	-0.62	-0.274	-0.301	-0.496	0.238	0.692
